Compound activity as filed in PubChem.
This is one part of a sample in which hits are shown more often than they occur.
CBX7 inh: CBX7 inhibition, primary AlphaScreen | O95931 | AlphaScreen His6-CBX7 / biotin-H3K27me3 peptide binding; stronger effect = lower value | normalised signal (fraction of DMSO) (test concentration not listed) | 66,000 compounds, 1.1% hits; in the data active means normalised signal below about 0.5
Target sequence (O95931 whole entry, looked up): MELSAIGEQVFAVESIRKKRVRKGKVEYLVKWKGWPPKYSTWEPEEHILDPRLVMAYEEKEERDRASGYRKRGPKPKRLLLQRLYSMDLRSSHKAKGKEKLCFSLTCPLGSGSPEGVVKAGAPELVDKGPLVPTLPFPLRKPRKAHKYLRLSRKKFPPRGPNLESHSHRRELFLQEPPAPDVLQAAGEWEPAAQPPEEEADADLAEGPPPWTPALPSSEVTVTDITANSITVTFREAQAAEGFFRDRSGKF
Numbers without * were called inactive.

SMILES	CBX7 inh
O=C1CCCc2oc3c(Br)cc(NS(=O)(=O)c4ccc(Cl)cc4)cc3c21	1
CC(C)N1C[C@H](C)C(O)(c2ccccc2)CC1C (stereo partly drawn)	1
CCCC(=O)Nc1ccc(Cl)c(-c2nc3ncccc3o2)c1	1
COc1ccc(C(CC(=O)c2ccco2)Sc2cccc3cccnc23)cc1OC (stereo not drawn)	0.005*
COc1ccc(NCC(O)Cn2c(C)c(C)c3ccccc32)cc1 (stereo not drawn)	0.56
O=C(C1CCN(c2nnc(-n3cccc3)s2)CC1)N1CCC2(CC1)OCCO2	1
CCc1ccc(NC(=O)c2sc3ncn(CC(=O)N4CC(C)CC(C)C4)c(=O)c3c2C)cc1 (stereo not drawn)	0.98
Cc1ccccc1OCc1nc(C#N)c(N2CCN(c3ccccc3)CC2)o1	0.42*
O=C(Nc1ccc2[nH]c(=O)[nH]c2c1)C1COc2ccccc2O1 (stereo not drawn)	1
CCOC(=O)c1cnc2ccc(OCC)cc2c1N1CCN(c2ccccn2)CC1	0.58
Cc1cccc2nc(-c3ccc(Cl)cc3)c(Nc3ccc4c(c3)OCO4)n12	0.68
COc1ccc(-c2nnc(Nc3ccc4c(c3)ncn4-c3ccccc3C)c3ccccc23)cc1	0.81
CCN(CC)c1ccc(NC2c3ccccc3C(=O)N2c2ccc(Cl)cn2)c(C)c1 (stereo not drawn)	0.065*
c1ccc(CN2CCC(NCCc3ccc4c(c3)OCO4)CC2)cc1	0.48*
C=CCN(CC=C)S(=O)(=O)c1ccc(C(=O)Nc2nnc(COC)o2)cc1	0.069*
COc1ccc(-n2ccnc2SCC(=O)Nc2ccc(Cl)cc2)cc1	0.9
COc1ccc(Br)cc1CNC(=O)CCCc1cn(C)c2ccccc12	0.42*
O=C(Nc1nc(-c2ccncc2)cs1)c1ccc(S(=O)(=O)N2CCCc3ccccc32)cc1	0.86
Oc1cccc(Nc2nc(-c3ccncc3)cs2)c1	0.77
Cc1ccc2c(c1)N(C(C)C(=O)NCc1ccccc1)C(=O)CO2 (stereo not drawn)	1
CCCCNC(=O)C1C2C(=O)N(Cc3ccccc3)CC23C=CC1(C)O3 (stereo not drawn)	1.1
O=C(NCCCN1CCN(C2CCCCC2)CC1)c1csc2c1CCCC2	1
O=C(NCCCn1ccnc1)C(O)(c1ccccc1)c1ccccc1	1
COC(=O)c1c[nH]n2c(NC3CCC(C)CC3)c(-c3ccc(OC(C)C)c(OC)c3)nc12 (stereo not drawn)	0.12*
COc1cc(OC)c(NC(=O)c2nn(-c3ccccc3OC)c(=O)c3ccccc23)cc1Cl	1
SMILES	CBX7 inh
CCCCn1cnc2cc(NCc3cccc(Br)c3)ccc21	0.25*
CCC(C)NC(=O)CN1C(=O)C(CC)Oc2ccccc21 (stereo not drawn)	0.96
CCOc1ccccc1Nc1nc(-c2ccccn2)cs1	0.6
CCCCNC(=O)c1cc(Sc2ccc(Cl)cc2)nc2ccccc12	1
CC(Oc1ccc(F)cc1)C(=O)NC1CCS(=O)(=O)C1 (stereo not drawn)	0.76
O=C(c1ccc(F)cc1)N1CCc2[nH]c3ccc(F)cc3c2C1	0.97
COc1ccccc1N1CCN(CC(O)COc2ccc(C(C)(C)C)cc2)CC1 (stereo not drawn)	0.88
COc1ccc2nc(N3CCCC(C(=O)NCc4ccccn4)C3)sc2c1 (stereo not drawn)	0.92
Cc1ccc(OCc2nc(C#N)c(N3CCC(Cc4ccccc4)CC3)o2)cc1	0.6
COc1ccc(Nc2c(-c3ccccn3)nc3cc(C)ccn23)cc1	0*
CC1CCCN(CCCNC(=O)C2CC(=O)N(C3CCCC3)C2)C1 (stereo not drawn)	1.1
O=C(NCc1ccccn1)C(=O)Nc1ccc2c(c1)OCO2	0.99
NC(=O)C1CCN(C(=O)C2CCCN(c3nnc(-n4cccc4)s3)C2)CC1 (stereo not drawn)	1
Cn1c(Sc2ccc(C(F)(F)F)cn2)nnc1-c1ccccc1	1.1
COc1ccc(-c2nc3ccc(C(=O)O)cc3nc2-c2ccc(OC)c(OC)c2)cc1OC	1.1
CC(C)(C)C(C(Oc1ccc(Cl)cc1)n1cncn1)n1nnnc1C(c1ccccc1)N1CCCCC1 (stereo not drawn)	0.78
CCCCOc1ccc(-c2nc3c(C(=O)OC)c[nH]n3c2NC2CCCCC2)cc1	0.19*
COc1ccc(NC(=O)C(CC(C)C)NS(=O)(=O)c2ccc3nc(C)sc3c2)c(OC)c1 (stereo not drawn)	0.91
c1ccc(-c2nnc(Nc3ccccn3)c3ccccc23)cc1	0.9
O=C(NC(c1ccccc1)c1ccccc1)C1CCCN1S(=O)(=O)c1cccc2cccnc12 (stereo not drawn)	0.93
COc1ccc(-c2nc(CS(=O)(=O)CC(=O)NCCN3CCOCC3)c(C)o2)cc1	1
Cc1cc(C)c(NC(=O)CSc2ccc3nnc(-c4ccccc4)n3n2)c(C)c1	1
Cc1ccc(-n2c(C)nc3c(cnn3-c3ccccc3Cl)c2=O)cc1	1
Cc1onc(-c2ccccc2)c1C(=O)Nc1ccc(S(=O)(=O)Nc2nccs2)cc1	0.92
COc1ccccc1-c1c(C)nn2c(N(C)CCC#N)cc(C)nc12	0.98
SMILES	CBX7 inh
O=C(CCCN1C(=O)c2cccnc2C1=O)Nc1ccc(F)c(F)c1	1.1
COc1ccc(NC(=O)c2c(NCc3sccc3C)sc3c2CCCCC3)c(OC)c1	0.52
CCc1ccc(C(=O)CC2(O)C(=O)N(Cc3ccc(Cl)cc3)c3ccccc32)cc1 (stereo not drawn)	0.42*
O=C(c1ccc2c(c1)N(Cc1ccccc1)CCS2)N1CCc2ccccc21	0.81
Cc1cccc(CCNC(=O)CN(C)S(=O)(=O)c2ccc3c(c2)n(C)c(=O)c(=O)n3C)c1	1.1
Cc1ccc(-c2noc(-c3cc(C)cc(C)c3)n2)cc1	1.3
CCc1cccc(NC(=O)Cn2nc(Cc3ccncc3)c3ccccc3c2=O)c1	1.1
O=C(CC(C(=O)N1CCc2ccccc21)n1ccnc1)NC(c1ccccc1)c1ccccc1 (stereo not drawn)	0.45*
COc1ccc(NC(=O)c2ccc3c(c2)C(=O)N(c2cccc(C)c2)C3=O)cc1	0.82
CCc1cc(-c2n[nH]c(C)c2-c2ccc3c(c2)OCCO3)c(O)cc1O	0.69
O=C(CCCN1Cc2ccccc2C1)Nc1c2c(nc3c1CCC3)CCCC2	1
CCCCNC(=O)c1ccc2c(c1)N(Cc1ccc(Cl)cc1)C(=O)CS2	0.97
Cc1ccc(Nc2c(-c3ccccn3)nc3ccc(Br)cn23)cc1	0.97
Cc1cc(NC(=O)c2cc3n(n2)C(C(F)(F)F)CC(C2CC2)N3)no1 (stereo not drawn)	1.1
O=C(O)c1[nH]c2ccc(Cl)cc2c1CC(=O)N1CCN(c2cccc(C(F)(F)F)c2)CC1	1
CCOC(=O)c1[nH]c(=O)[nH]c1CSc1nc(C)cc(-c2ccccc2)n1	0.63
O=C(NCCCN1CCc2ccccc2C1)c1ccc2nc(N3CCOCC3)sc2c1	1.3
COc1ccc(-c2nnc(NC(=O)c3ccc(S(=O)(=O)N4CC(C)CC(C)C4)cc3)o2)c(OC)c1 (stereo not drawn)	0.97
COc1cccc(CNc2ccc3c(c2)nc(C)n3C)c1OC	0.84
COc1ccc(C(=O)Nc2nc(N3C(=O)c4ccccc4C3=O)n(-c3ccccc3)n2)cc1	0.2*
COc1ccc(-c2csc(Nc3ccc(O)cc3)n2)cc1OC	0.77
COc1ccccc1C(=O)Nc1ccc(NC(=O)c2ccccc2)c(C)c1	1.2
CCCN(CCC)CCCNS(=O)(=O)c1ccc2c(c1)CCN2C(=O)C1CCC1	1
